An excerpt weighted towards active compounds, which were near 2.7% of everything screened.
HSP90 refold inh = HSP90 refolding inhibition in rabbit reticulocyte lysate | inhibition, % at 5.6 µM | luciferase refolding luminescence, 3 h | 0.91% of 290,000 active;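 active = inhibition above the screen-wide mean plus 3 SD, computed separately per campaign, cut at about 16% in these data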;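 also: inhibitors lower the luminescence because luciferase stays unfolded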
SENP7 inh = SENP7 protease inhibition; 1.5% of 330,000 active; recombinant SENP7, Z-RLRGG-aminoluciferin luminescence, 40 min; inhibition, % at 5 µM;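 active = inhibition above about 50% at the single test dose, limit read from the data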
Target sequence (Q9BQF6 706-1050 limits assumed): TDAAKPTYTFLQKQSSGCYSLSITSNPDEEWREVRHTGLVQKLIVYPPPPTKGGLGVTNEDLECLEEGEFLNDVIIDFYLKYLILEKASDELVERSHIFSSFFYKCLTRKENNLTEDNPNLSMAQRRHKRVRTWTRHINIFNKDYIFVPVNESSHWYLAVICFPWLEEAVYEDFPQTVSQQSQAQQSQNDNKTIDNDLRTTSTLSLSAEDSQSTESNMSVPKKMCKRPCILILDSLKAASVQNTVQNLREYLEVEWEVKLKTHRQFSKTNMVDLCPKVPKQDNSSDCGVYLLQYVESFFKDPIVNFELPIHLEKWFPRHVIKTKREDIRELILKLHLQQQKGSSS
SENP6 block = SENP6 protease inhibition; Q9GZR1; Recombinant SENP6 catalytic domain, aminoluciferin luminescence; inhibition, % at 10 µM; 1.8% of 330,000 active; AID 2599;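 active = inhibition above about 50% at the single tested dose, limit read from the data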
SENP8 block-1 = inhibitors of human SENP8 protease. Q96LD8. recombinant SENP8, Nedd8 substrate fluorescence. AID 602440. inhibition, % at 20 µM. 0.64% of 360,000 active; in the data active = inhibition mostly above about 40%, no sharp cut-off; inactive = mostly below about 27%
SENP8 block-2 = blocks the human protease SENP8 | AID 2540 | 1.2% of 330,000 active | inhibition, % at 10 µM | purified SENP8, Z-RLRGG-aminoluciferin cleavage, luminescence; in the data active = inhibition above about 50%
SENP8 conf = confirmation of human SENP8 protease inhibitors. inhibition, % at 12.5 µM. shares compounds with SENP7 inh. Recombinant SENP8, Z-RLRGG-aminoluciferin luminescence, 60 min. 40% of 6,200 active;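 active = mean inhibition across replicates above about 50%, limit read from the data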
SENP6 conf = human SENP6 inhibition, confirmed; recombinant SENP6, Z-RLRGG-aminoluciferin luminescence; shares compounds with SENP7 inh; 58% of 6,200 active; AID 488915; inhibition, % at 12.5 µM
SENP7 confirm = human SENP7 inhibition, confirmed. 69% of 6,200 active. recombinant SENP7, Z-RLRGG-aminoluciferin luminescence, 40 min. shares compounds with SENP7 inh. inhibition, % at 12.5 µM. AID 488917
Casp3 SENP sel = caspase-3 inhibition (SENP selectivity assay); 60% of 6,200 active; shares compounds with SENP7 inh; purified caspase-3, Z-DEVD-aminoluciferin luminescence, 60 min; inhibition, % at 12.5 µM;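 active = mean inhibition above about 50%, limit read from the data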
Target sequence (P42574 28-227 limits assumed): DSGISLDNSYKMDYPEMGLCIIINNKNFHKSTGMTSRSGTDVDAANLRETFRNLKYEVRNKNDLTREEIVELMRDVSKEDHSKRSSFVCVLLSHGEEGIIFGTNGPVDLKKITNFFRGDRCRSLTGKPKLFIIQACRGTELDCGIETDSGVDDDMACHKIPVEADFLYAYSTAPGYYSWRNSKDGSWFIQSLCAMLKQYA
SENP luc ctr = luminescence interference (SENP counter-screen). Pre-incubated SENP8/Z-RLRGG-aminoluciferin, luciferase luminescence interference. 39% of 6,200 active. shares compounds with SENP7 inh. AID 488919. inhibition, % at 12.5 µM;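 active = mean inhibition above about 50% when retested at one dose, limit read from the data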
Each line names hits and unclear results; the compound was inactive in the other large screens (follow-up assays come after a bar, where shown).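 The calls were made as follows, unless noted: active = mean inhibition above about 50% in the one-dose retest (limit read from the data); inactive = the rest.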

COc1ccc(/C=C2/SC(=S)N(CCCC(=O)N3CCN(C)CC3)C2=O)cc1	SENP7 inh 69, SENP6 block 65, SENP8 block-2 54 | SENP8 conf 58 | SENP6 conf 60 | SENP7 confirm 86 | Casp3 SENP sel 67 | SENP luc ctr 69
CC(C)=NOC(=O)c1ccc(-c2ccccc2)cc1	SENP7 inh 72.4, SENP6 block 76.6, SENP8 block-2 57.9 | SENP8 conf 75.0 | SENP6 conf 75.9 | SENP7 confirm 90.1 | Casp3 SENP sel 71.0 | SENP luc ctr 67.3
CCOC(=O)N1CCN(C2=Nc3cccc4cccc2c34)CC1	SENP6 block 75 | SENP8 conf inactive | SENP6 conf inactive | SENP7 confirm inactive | Casp3 SENP sel inactive | SENP luc ctr inactive
CCOC(=O)c1c(NC(=O)c2ccco2)n(C2CCCCC2)c2nc3ccccc3nc12	SENP6 block 73.0, SENP8 block-2 51.1 | SENP8 conf inactive | SENP6 conf inactive | SENP7 confirm inactive | Casp3 SENP sel inactive | SENP luc ctr inactive
CCC(=NC(CC)CO)C1=C(O)CC(C)(C)CC1=O (stereo not given)	none
S=C(NCc1ccccc1)NNc1ccccc1	none
N#Cc1c(C(F)(F)F)cc(=O)n2c1[nH]c1ccccc12	SENP6 block 83, SENP8 block-2 71 | SENP8 conf inactive | SENP6 conf 75 | SENP7 confirm 91 | Casp3 SENP sel 79 | SENP luc ctr 76
CC(=O)N=Cc1c(C)c(C#N)c(=O)n(C)c1O	SENP6 block 57 | SENP8 conf inactive | SENP6 conf inactive | SENP7 confirm inactive | Casp3 SENP sel inactive | SENP luc ctr inactive
COC(=O)c1ccc(-c2nc3ccc(C)cc3o2)cc1	SENP7 inh 70 | SENP8 conf inactive | SENP6 conf inactive | SENP7 confirm inactive | Casp3 SENP sel inactive | SENP luc ctr inactive
N/C(=N\OC(=O)c1ccc2c(c1)OCO2)c1cccc(Br)c1	SENP7 inh 98, SENP6 block 95, SENP8 block-2 96 | SENP8 conf 97 | SENP6 conf 98 | SENP7 confirm 102 | Casp3 SENP sel 97 | SENP luc ctr 51
CN1/C(=C/C=C(C#N)C#N)C(C)(C)c2ccccc21	none
CCCC(=O)Nc1cnc(NC(=O)c2cccc(F)c2)cc1C	HSP90 refold inh 17, SENP7 inh 79, SENP6 block 82, SENP8 block-2 53 | SENP8 conf 78 | SENP6 conf 75 | SENP7 confirm 94 | Casp3 SENP sel 92 | SENP luc ctr 75
COc1cc(C(=O)c2ccccc2)c([N+](=O)[O-])cc1OC	none
COc1ccc2oc(=O)c(C(=O)Nc3cccc(C)c3)cc2c1	none
O=C(/C=C/c1cccs1)Nc1sc2c(c1C(=O)O)CCCC2	SENP6 block 74, SENP8 block-2 55 | SENP8 conf inactive | SENP6 conf 66 | SENP7 confirm 81 | Casp3 SENP sel 58 | SENP luc ctr 71
COc1cc(C2N=C(c3ccccc3)NO2)cc(Br)c1O (stereo not given)	SENP6 block 91, SENP8 block-2 77 | SENP8 conf 85 | SENP6 conf 84 | SENP7 confirm 92 | Casp3 SENP sel 58 | SENP luc ctr 85
O=C(COC(=O)[C@H](Cc1c[nH]c2ccccc12)NC(=O)c1ccc(Cl)cc1)Nc1ccc2c(c1)OCO2	none
CC1CCCCC12NC(=O)N(CC(=O)NCc1cccs1)C2=O (stereo not given)	none (no result: HSP90 refold inh, SENP7 inh, SENP6 block, SENP8 block-2)
O=C(Nc1ccc2c(c1)OCCO2)C(=O)c1c[nH]c2ccccc12	SENP7 inh 99, SENP6 block 87, SENP8 block-2 82 | SENP8 conf 79 | SENP6 conf 78 | SENP7 confirm 101 | Casp3 SENP sel 86 | SENP luc ctr 92
COc1ccc(-c2ccc3oc(-c4ccsc4)cc(=O)c3c2)cn1	SENP7 inh 70 (no result: HSP90 refold inh) | SENP8 conf inactive | SENP6 conf inactive | SENP7 confirm inactive | Casp3 SENP sel inactive | SENP luc ctr inactive
N#C/C(=C(/O)c1ccc(-c2cccc([N+](=O)[O-])c2)o1)c1nc2ccccc2s1	SENP6 block 97, SENP8 block-2 93 | SENP8 conf inactive | SENP6 conf inactive | SENP7 confirm inactive | Casp3 SENP sel inactive | SENP luc ctr inactive
NC(=O)c1ccccc1OCc1nc2ccccc2s1	none
CCCCOc1ccc(C(=O)NC)cc1	none
COCC(=O)Nc1sc2c(c1C(=O)OC)CCCC2	none
Clc1ccc(/C=N/Nc2ccccn2)cc1	SENP7 inh 69, SENP8 block-2 52 | SENP8 conf inactive | SENP6 conf 54 | SENP7 confirm 72 | Casp3 SENP sel 51 | SENP luc ctr inactive
CC(=O)Nc1ccc(S(=O)(=O)/N=C2\C(=O)c3ccccc3C([O-])=C2n2cc[n+](-c3ccccn3)c2)cc1	SENP6 block 77, SENP8 block-1 56, SENP8 block-2 53 | SENP8 conf 70 | SENP6 conf 88 | SENP7 confirm 61 | Casp3 SENP sel 54 | SENP luc ctr inactive
O=C(COc1ccc(Cl)cc1)c1ccc(O)cc1O	SENP6 block 58 | SENP8 conf 54 | SENP6 conf inactive | SENP7 confirm 72 | Casp3 SENP sel 67 | SENP luc ctr 53
Cc1cccc(CN(CC(=O)N/N=C/c2ccco2)S(=O)(=O)c2ccc(Cl)cc2)c1	none
Cc1c(C(=O)NCc2ccccc2C(F)(F)F)sc(=O)n1Cc1ccc(Cl)c(Cl)c1	none (no result: HSP90 refold inh, SENP7 inh, SENP6 block, SENP8 block-2)
O=C(COC(=O)c1ccc(Br)o1)Nc1ccc2[nH]c(=O)[nH]c2c1	none (no result: HSP90 refold inh)
COc1ccccc1N1CCN(S(=O)(=O)c2cc(-c3cc(C)no3)ccc2C(C)C)CC1	none
Cc1[nH]n(C(N)=S)c(=O)c1N=Nc1cccc(C(F)(F)F)c1	SENP6 block 79, SENP8 block-2 81 | SENP8 conf inactive | SENP6 conf inactive | SENP7 confirm inactive | Casp3 SENP sel inactive | SENP luc ctr inactive
CCN(C(=O)COC(=O)c1cccnc1Nc1ccccc1F)C1CCS(=O)(=O)C1 (stereo not given)	SENP7 inh 96, SENP6 block 91, SENP8 block-2 83 | SENP8 conf 91 | SENP6 conf 91 | SENP7 confirm 99 | Casp3 SENP sel 94 | SENP luc ctr 90
Cc1cccc(NC(=S)Nc2ccccn2)c1	none
COC(=O)c1ccc(COC(=O)CNC(=O)C2CCCCC2)cc1	none (no result: HSP90 refold inh)
Cc1csc(/C(C#N)=N/O)n1	none
COc1ccc(OC)c(NC(=O)CSc2nnnn2C2CCCC2)c1	none
CCOc1c(Cl)cc(C(=O)Nc2ccccc2C(=O)O)cc1Cl	SENP6 block 60 | SENP8 conf 59 | SENP6 conf 57 | SENP7 confirm 72 | Casp3 SENP sel inactive | SENP luc ctr 68
CN(C)CCNC(=O)C(C(=O)c1ccc(F)cc1)n1ccccc1=O (stereo not given)	none
